In all, about 2,400 compounds went through this assay and about 220 (9.2%) were called active. Many of the other results were omitted from the sample, so actives are more common in it than they were. Unmarked numbers belong to inactive results.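 The calls were made as follows: active = signal change above the mean of dofetilide-free buffer controls plus 3 SD, so a positive margin; inactive = the rest.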

This assay can be described thus: thallium signal changes without hERG – cell-based, CHO-K1 parental line, FluxOR thallium flux, counter-screen for hERG block protection project, confirmation (AID 1839).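 Also: compounds applied alone with no dofetilide to cells lacking hERG.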 Conditions: CHO-K1 parental cells, FluxOR thallium flux fluorescence; at 10 µM.
As to `CCC1CCCCN1C(=S)NC(=O)c1ccc([N+](=O)[O-])cc1` (stereo unspecified), the signal change vs control minus 3*SD hit threshold (margin above threshold, higher = more increase) was -2.3%.

With `Cc1cc(C(=O)NCCN2C(=O)S/C(=C\c3cccs3)C2=O)ccc1[N+](=O)[O-]`, the signal change vs control minus 3*SD hit threshold (margin above threshold, higher = more increase) was -31.4%.

Turning to `Cc1ccc(/C=C/C(=O)C2C(=O)c3ccccc3C2=O)cc1`, the signal change vs control minus 3*SD hit threshold (margin above threshold, higher = more increase) is 8.4% (active).

Take `Oc1c(N=Nc2ccccn2)ccc2ccccc12`: the signal change vs control minus 3*SD hit threshold (margin above threshold, higher = more increase) is -28.3%.

`Oc1c(Br)cc(Br)cc1C=Nc1cccc2ncccc12`: the signal change vs control minus 3*SD hit threshold (margin above threshold, higher = more increase) is -0.4%.

In the case of `CC1Cc2ccccc2N1C(=S)NC(=O)c1ccc(Cl)cc1Cl` (stereo unspecified), the signal change vs control minus 3*SD hit threshold (margin above threshold, higher = more increase) was 23.8% (active).

With `NS(=O)(=O)c1ccc(NC(=S)NCc2cccs2)cc1`, the signal change vs control minus 3*SD hit threshold (margin above threshold, higher = more increase) was -30.2%.

With `CCCCOC(=O)c1ccc(NC(=S)NC(=O)c2c(Br)c(C)nn2C)cc1`, the signal change vs control minus 3*SD hit threshold (margin above threshold, higher = more increase) was 6.3% (active).

With `Cc1cc(-c2cccc(Br)c2)c(C#N)c(N)n1`, the signal change vs control minus 3*SD hit threshold (margin above threshold, higher = more increase) is -34.5%.

Regarding `Cc1cccc(-n2cc(-c3ccccc3)[nH]c2=S)c1`, the signal change vs control minus 3*SD hit threshold (margin above threshold, higher = more increase) was -28%.

Regarding `O=C(NNC(=O)c1ccc(Cl)cc1Cl)c1cnccn1`, the signal change vs control minus 3*SD hit threshold (margin above threshold, higher = more increase) was -29%.

As for `S=c1nc(Cc2ccc(Cl)cc2)[nH]c2ccccc12`, the signal change vs control minus 3*SD hit threshold (margin above threshold, higher = more increase) is 7.6% (active).

For `CC(C1CC2CCC1C2)n1c(-c2cccs2)n[nH]c1=S` (stereo unspecified), the signal change vs control minus 3*SD hit threshold (margin above threshold, higher = more increase) was -18.6%.

On to `CSc1nc(-c2ccccc2)[nH]c(=S)c1C(C)=O`, for which the signal change vs control minus 3*SD hit threshold (margin above threshold, higher = more increase) is 34.8% (active).

On to `O=C(c1ccc(CS(=O)c2cccc(Cl)c2)o1)N1CCCCCC1` (stereo unspecified), for which the signal change vs control minus 3*SD hit threshold (margin above threshold, higher = more increase) is -32.8%.

Take `Cc1[nH]n2c(=O)cc(C(C)(C)C)nc2c1-c1ccccc1`: the signal change vs control minus 3*SD hit threshold (margin above threshold, higher = more increase) was -21.1%.

As to `O=C(Nc1ccc(Cl)c(Cl)c1)Nc1nnc(CSc2ccccc2)s1`, the signal change vs control minus 3*SD hit threshold (margin above threshold, higher = more increase) was -17.6%.

Turning to `COCCCn1c(=S)[nH]c2sc3c(c2c1=O)CCCC3`, the signal change vs control minus 3*SD hit threshold (margin above threshold, higher = more increase) is 2.5% (active).

Consider `CCOC(=O)c1sc(NC(=S)NC(=O)c2cccc(OC)c2)nc1C`, for which the signal change vs control minus 3*SD hit threshold (margin above threshold, higher = more increase) was -15.5%.

With `N#C/C(=N\Nc1ccccc1F)c1nc(-c2ccccc2)cs1`, the signal change vs control minus 3*SD hit threshold (margin above threshold, higher = more increase) is -39.4%.

With `CC(C)(C)NC(=O)C(=O)NNC(=O)c1ccc(C(C)(C)C)cc1`, the signal change vs control minus 3*SD hit threshold (margin above threshold, higher = more increase) was 1.9% (active).

Consider `COc1ccc(-c2ccc(/C=N/NC(=O)c3cccnc3)o2)c([N+](=O)[O-])c1`, for which the signal change vs control minus 3*SD hit threshold (margin above threshold, higher = more increase) was -34.4%.

Regarding `O=C(NCc1cccs1)C1CC(c2ccc(F)cc2)=NO1` (stereo unspecified), the signal change vs control minus 3*SD hit threshold (margin above threshold, higher = more increase) was -40.3%.

Turning to `Cc1cccnc1NC(=O)c1csnn1`, the signal change vs control minus 3*SD hit threshold (margin above threshold, higher = more increase) was -24.6%.

Turning to `Cc1ccc(S(=O)(=O)c2nnn3c2nc(N2CCOCC2)c2ccccc23)c(C)c1`, the signal change vs control minus 3*SD hit threshold (margin above threshold, higher = more increase) was -25.3%.

As for `O=C(NC(=S)N1CCc2ccccc21)c1ccccc1Cl`, the signal change vs control minus 3*SD hit threshold (margin above threshold, higher = more increase) was 9% (active).

As for `Cc1ccccc1NP(=O)(c1ccccc1)c1nc2ccccc2s1` (stereo unspecified), the signal change vs control minus 3*SD hit threshold (margin above threshold, higher = more increase) is -31.9%.

Consider `Cc1noc(C)c1CSc1ncnc2sc3c(c12)CCCCC3`, for which the signal change vs control minus 3*SD hit threshold (margin above threshold, higher = more increase) is -14.1%.

Regarding `COc1ccc(CCNC(=O)CSc2ccc3nnc(CCNC(=O)c4ccccc4)n3n2)cc1OC`, the signal change vs control minus 3*SD hit threshold (margin above threshold, higher = more increase) was -23.3%.

For the compound `COc1ccc(-n2c(=S)[nH]c3ccccc3c2=S)cc1`, the signal change vs control minus 3*SD hit threshold (margin above threshold, higher = more increase) is -30.8%.

Turning to `CC(C)(C)NC(=O)C(=O)NNC(=O)c1cccc(Br)c1`, the signal change vs control minus 3*SD hit threshold (margin above threshold, higher = more increase) was -6.8%.

Turning to `CSc1nc(C)c(Cc2ccccc2)c(=O)[nH]1`, the signal change vs control minus 3*SD hit threshold (margin above threshold, higher = more increase) is -30.6%.

`CCOC(=O)C1CCCN(C(=O)CN2C(=O)c3ccccc3C2=O)C1` (stereo unspecified): the signal change vs control minus 3*SD hit threshold (margin above threshold, higher = more increase) is -35.1%.

As to `O=C(NC(=S)NNC(=O)c1cccs1)c1ccc(Br)o1`, the signal change vs control minus 3*SD hit threshold (margin above threshold, higher = more increase) was -45.9%.

For the compound `CCOC(=O)c1c(NS(C)(=O)=O)sc2c1CCC(C)C2` (stereo unspecified), the signal change vs control minus 3*SD hit threshold (margin above threshold, higher = more increase) was -5.6%.

As for `Cc1sc2nc[nH]c(=S)c2c1-c1ccccc1`, the signal change vs control minus 3*SD hit threshold (margin above threshold, higher = more increase) was 9.4% (active).

As for `CCCCC1C2=C(CCCC2=O)OC2=C1C(=O)CCC2`, the signal change vs control minus 3*SD hit threshold (margin above threshold, higher = more increase) was -34.5%.

On to `N#Cc1c(-c2ccco2)c2c([nH]c1=S)CCCC2`, for which the signal change vs control minus 3*SD hit threshold (margin above threshold, higher = more increase) was -29.5%.

As for `C#CCN1C(=O)S/C(=C\c2ccc(-c3ccc(C(=O)O)cc3C)o2)C1=O`, the signal change vs control minus 3*SD hit threshold (margin above threshold, higher = more increase) was -26.1%.

Regarding `CCn1c(SCC(N)=O)nc2sc3c(c2c1=O)CCCC3`, the signal change vs control minus 3*SD hit threshold (margin above threshold, higher = more increase) is -14.4%.

As for `COc1ccc(NC(=O)C(=O)NNC(=O)c2ccc(Cl)cc2Cl)cc1`, the signal change vs control minus 3*SD hit threshold (margin above threshold, higher = more increase) is -20.1%.

Values taken from PubChem BioAssay AID1839 (Johns Hopkins Ion Channel Center, 2009).
